Only some compounds are listed: those with a hit (about 2.7% of all), similar ones and a draw of the others.
LDHA inh: LDHA (human) enzyme inhibition | purified LDHA, NADH/diaphorase-resazurin fluorescence; hits give low values | 480,000 tested, 0.15% active | P00338 | activity change, % (values are at about 110 or 230 µM) | AID 1347041; in the data active means activity change below about -30%; inconclusive means mostly about -25% to -30%
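LDH5 2 nM; NADH 0.06 mM, pyruvate 0.2 mM; 200 mM Tris pH 7.4, EDTA, Tween-20; 5 min RT. Detection: diaphorase 0.133 mg/mL + resazurin 37 µM, fluorescence ex540/em590 at 0 and 20 min; normalized to enzyme-free and DMSO wells.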
IDH1 R132H inh: blocks human mutant IDH1 R132H enzyme. Potency, µM (titrated, usually from 76.6 µM), usual class: inhibitors. IDH1-R132H enzyme, NADPH consumption, diaphorase/resazurin fluorescence. O75874. 390,000 tested, 0.093% active; further: nearly all actives have a fitted effect of over 65% in size
Target sequence (O75874 whole entry R132H, stated change not applied): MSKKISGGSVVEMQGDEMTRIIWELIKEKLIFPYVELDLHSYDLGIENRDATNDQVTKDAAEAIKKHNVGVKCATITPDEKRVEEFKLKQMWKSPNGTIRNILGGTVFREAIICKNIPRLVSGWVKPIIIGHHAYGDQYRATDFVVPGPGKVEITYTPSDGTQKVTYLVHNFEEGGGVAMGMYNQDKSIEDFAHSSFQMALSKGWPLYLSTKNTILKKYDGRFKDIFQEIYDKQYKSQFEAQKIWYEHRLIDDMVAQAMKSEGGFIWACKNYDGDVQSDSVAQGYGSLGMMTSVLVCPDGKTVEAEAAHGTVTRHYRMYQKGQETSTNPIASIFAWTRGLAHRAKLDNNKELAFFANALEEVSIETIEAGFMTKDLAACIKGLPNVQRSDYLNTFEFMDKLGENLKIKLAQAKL
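IDH1-R132H (0.5 ug/mL dispensed) in pH 7.5 Tris buffer was preincubated 30 min with compound, then given a substrate mix of 0.016 mM NADPH and 2 mM alpha-KG for 80 min at room temperature; remaining NADPH was read by diaphorase/resazurin fluorescence.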
Nrf2 ARE act: Nrf2 pathway activation | AREc32 ARE-luciferase reporter (MCF7-derived line), luminescence, 24 h | Potency, µM (top dose mostly 46.1 µM), most hits filed as activators | 410,000 tested, 0.31% active; further: nearly all actives have a fitted effect of over 65% in size
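Quantitative high-throughput format: AREc32 reporter cells, 1000 per well, received compound by pin transfer and were incubated 24 hr at 37 deg C, 5% CO2, before Steady-Glo luminescence detection.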
Nrf2 inh: Nrf2 pathway inhibition; A549 ARE-Fluc reporter, luciferase luminescence, 18-24 h; Potency, µM (doses to about 46 µM), usual class: inhibitors; 360,000 tested, 2.1% active; further: nearly all actives have a fitted effect of over 60% in size
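Two sequential reads on A549 ARE_Fluc cells exposed to compound for 18-24 h: a CellTiter-Fluor fluorescence read for viability, then a luciferase luminescence read for Nrf2/ARE activity.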
A549 viability: kills or reduces viability of A549 cells in Nrf2 counter-screen; Potency, µM (highest dose often 46 µM), hits mostly inhibitors; A549 ARE-Fluc cells, CellTiter-Fluor viability, 18-24 h; 390,000 tested, 0.16% active
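A549 ARE-Fluc cells in 5% FBS OPTI-MEM, 5000 cells/well, rested 2 h then exposed to compounds in concentration-response for 18-24 h at 37 °C. Viability by CellTiter-Fluor fluorescence (Ex 405/Em 525) after 30 min; luciferase luminescence (BugLite, 15 min, RT) read afterwards.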
12-LOX inh: inhibitors of human 12S-lipoxygenase ALOX12 | Potency, µM (doses to about 108 µM), actives largely listed as inhibitors | 580,000 tested, 1.1% active | purified 12hLO, xylenol orange hydroperoxide absorbance
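Purified human 12hLO (150 nM final) in 25 mM Hepes, 0.01% Triton X-100, pH 7.0 was preincubated 15 min at room temperature with compound. Then 40 uM arachidonic acid was added, 30 min. Hydroperoxide was read by Fe-XO absorbance ratio 573/405 nm.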
Hits are given with their value; n = inactive; u = inconclusive; x = no result given; ! = not active in a repeat; [ ] = remark or other dose. Unless noted, the call rests on the fitted dose curve; in most records, active means well fitted curve in the direction sought with a large enough effect; inconclusive means small, poorly fitted or top-dose-only effect, or another doubt; inactive means no such curve, though single readings can be large; an effect the other way counts as inactive or inconclusive.

SMILES | LDHA inh | IDH1 R132H inh | Nrf2 ARE act | Nrf2 inh | A549 viability | 12-LOX inh
CCCCN(C(=O)COc1ccc2ccc(=O)oc2c1)C1CC(C)(C)NC(C)(C)C1 | n | x | x | x | x | u
c1ccc(-c2ccccc2OCCCCn2ccnc2)cc1 | -37.1 | n | n | u | n | n
Cc1cccnc1NC(=S)Nc1ccc(Br)cc1Cl | n | n | n | u | n | 11.2µM
Cc1cc(C)c2c(CN3CCC(C)CC3)cc(=O)oc2c1 | n | n | n | u | n | 45µM
O=C(CCc1ccsc1)N(Cc1ccco1)C1CC1 | n | x | x | x | x | 16µM
Cc1ncc(-c2ccc(C)c(S(=O)(=O)Nc3ccc(Cl)cc3)c2)o1 | n | x | x | x | x | u
CN(C)C1CCN(Cc2cc3cc4c(cc3nc2-c2ccc(Cl)cc2)OCO4)C1 (stereo not given) | x | x | x | x | x | n
COc1ccc(Nc2nc(N3CCN(C(=O)c4ccco4)CC3)nc3c2cnn3C)cc1 | n | x | x | x | x | n
CN(C)c1ccc(CN2CCCCCC2)cc1 | n | n | n | n | n | n
Cc1ccc(Oc2nc3c(c(=O)n(C)c(=O)n3C)n2Cc2ccc(F)cc2)cc1C | n | x | x | x | x | n
Cc1ccc(C(=O)Nc2ccc(S(=O)(=O)O)c3cc(S(=O)(=O)O)cc(S(=O)(=O)O)c23)cc1NC(=O)c1cccc(NC(=O)Nc2cccc(C(=O)Nc3cc(C(=O)Nc4ccc(S(=O)(=O)O)c5cc(S(=O)(=O)O)cc(S(=O)(=O)O)c45)ccc3C)c2)c1 | -94 | x | x | x | x | n
CC(C)C1OC2(C)OC(=N)C1(C#N)C(C#N)(C#N)C2c1ccccc1 (stereo not given) | n | n | n | n | n | u
O=C(/C=C/c1ccc(Cl)cc1Cl)Nc1ccc(CN2CCOCC2)cc1 | n | n | n | 7.31µM | n | n
CNc1c(C(=O)O)ccc2c1C(=O)c1ccccc1C2=O | n | n | n | u | 18.4µM | n
CCOC(=O)C1(CCCc2ccccc2)CCN(C(=O)COC)CC1 | n | n | n | n | n | n
CC(C)c1ccc(/C=N/c2sc3c(c2C#N)CCCC3)cc1 | n | x | x | x | x | n
CCOC(=O)c1cnc2c(Cl)c(Cl)ccc2c1NCCN1CCOCC1 | n | u | n | n | n | n
C=CCNc1ncnc2c1cnn2-c1ccc(C)cc1C | n | n | n | n | n | u
O=C(Nc1ccc(N2CCCCC2)c(Cl)c1)c1ncn[nH]1 | n | n | n | 8.2µM | n | n
Cc1nn(C)c(C)c1CN(C)S(=O)(=O)c1ccc(F)cc1 | n | n | n | u | n | n
CC(OC(=O)C1CCN(S(=O)(=O)c2ccc(C(C)(C)C)cc2)CC1)C(=O)N1CCOCC1 (stereo not given) | n | n | n | n | n | 45µM!
CCONC(=O)NCc1ccc2cc(OC)ccc2c1 | n | x | x | x | x | u
Nc1nn(-c2ccccc2)c(N)c1N=Nc1ccc2c(c1)OCO2 | n | n | n | n | 15µM | u
Clc1ccc(Nc2ncnc3c2cnn3-c2ccccc2)cc1 | n | n | n | n | n | 25µM
CC(C)(C)NC(=O)c1cccc(NC(=O)c2ccc(Cl)cc2Cl)c1 | n | x | x | x | x | n
SMILES | LDHA inh | IDH1 R132H inh | Nrf2 ARE act | Nrf2 inh | A549 viability | 12-LOX inh
O=C(O)CCNC(=O)C(F)(F)C(F)(F)C(F)(F)C(F)(F)C(F)(F)C(F)(F)F | n | x | x | x | x | 11.2µM
Cc1ccc2c(-c3oc4ccccc4c3NC(=O)C3CC3)cc(=O)oc2c1C | n | x | x | x | x | u
CCC(C)c1ccc(C(=O)Cn2cnc3c2c(=O)n(C)c(=O)n3C)cc1 (stereo not given) | n | x | x | x | x | n
O=C1COc2ccc(Nc3cccnc3)nc2CN1Cc1ccc(C(F)(F)F)cc1 | x | x | x | x | x | n
Cc1cccc(N(C(=O)c2sc(C)nc2C)C(C(=O)NCc2ccco2)c2ccccc2)c1 (stereo not given) | n | n | n | u | n | n
CC(C)=CCC/C(C)=C/CC/C(C)=C/C(=O)OCC(=O)[C@@]1(O)CC[C@H]2[C@@H]3CCC4=CC(=O)C=C[C@]4(C)[C@H]3[C@@H](O)C[C@@]21C | x | x | x | x | x | n[22.9 µM]
CCS(=O)(=O)c1ccc(N=Nc2ccc(O)c3ncccc23)c(OC)c1 | n | n | n | u | 18.4µM | u
Cc1ccc(-n2ncc3c(NCCC4=CCCCC4)ncnc32)cc1 | n | n | n | x | n | 13µM
Cc1ccc(S(=O)(=O)N2CCOCC2)cc1C(=O)Nc1ccccc1-c1nc2ccccc2[nH]1 | n | x | x | x | x | n
O=C(CSc1ccc2c(c1)OCCO2)Nc1ccc(Br)cc1 | n | n | n | 23µM | n | n
CCCCCNC(=O)c1cccc(S(=O)(=O)N2CC3(C)CC2CC(C)(C)C3)c1 (stereo not given) | n | n | n | 25.9µM | n | n
NS(=O)(=O)c1ccc(Nc2ccc([N+](=O)[O-])cc2[N+](=O)[O-])cc1 | n | x | x | x | x | n
COc1ccc(NC(=O)c2ccc(NC(=O)C3(C#N)CCCC3)cc2)cc1 | n | x | x | x | x | n
O=C(NN/C(=N/S(=O)(=O)c1ccc(Cl)cc1)c1ccccc1)c1cccc(Cl)c1 | n | n | 4.5µM | u | n | n
COC(=O)COC(=O)COc1ccccc1Cc1ccccc1 | n | x | x | x | x | n
CC(=S)/C=C1\Sc2ccccc2N1C | n | n | n | n | u | 10µM
CC1CN(Cc2ccccc2)C(=O)N(c2ccccc2)C1=O (stereo not given) | n | n | n | n | n | n
COc1ccc(NC(=O)c2cc(OC)c3cc(Cl)ccc3n2)cc1 | n | x | x | x | x | n
CC(C)NC(=O)Cn1c(=O)n(-c2ccccc2)c(=O)c2sccc21 | -41 | x | x | x | x | u
N#C/C(=N\Nc1cc(Cl)cc(Cl)c1)c1nnc2n1CCCCC2 | n | n | n | 18.4µM | u | 15.8µM
CCOC(=O)C1CCCN(C(=O)c2ccc3c(c2)N(C)C(=O)/C(=C/c2ccccc2Cl)S3)C1 (stereo not given) | n | n | n | 23µM | n | n
O=C(C[n+]1ccncc1)c1ccccc1 | n | n | n | n | n | u
N#CC1=C(SCC(=O)c2ccc(Br)cc2)NC2=C(C(=O)CCC2)C1c1ccco1 (stereo not given) | n | n | n | 18.4µM | u | u
CCOC(=O)c1ccc2c(c1)n(CC)c(/C=C/N(C)c1ccccc1)[n+]2CC | n | n | n | 3.26µM | u | u
O=C(O)CNc1ccc(S(=O)(=O)C(F)(F)F)cc1[N+](=O)[O-] | n | n | n | n | u | 4µM
SMILES | LDHA inh | IDH1 R132H inh | Nrf2 ARE act | Nrf2 inh | A549 viability | 12-LOX inh
O=C(Nc1ccc(S(=O)(=O)Nc2ncccn2)cc1)C1COc2ccccc2O1 (stereo not given) | n | n | n | u | n | n
O=C(Nc1ccccc1Cl)C(Cl)C(=O)c1ccccc1 (stereo not given) | n | n | n | n | n | 20µM
Clc1ccc(C=Nc2ccccc2Cc2ccccc2)cc1 | n | x | x | x | x | n
CCC(NC(=O)c1cc(COc2cc(C)c(Cl)c(C)c2)on1)c1ccncc1 (stereo not given) | n | n | n | n | n | n
CCC(=O)N1CCCN(CCOC)c2ccccc21 | x | x | x | x | x | n
CC(CNC(=O)Cn1ccc2cc(S(=O)(=O)N3CCCCCC3)ccc21)c1ccccc1 (stereo not given) | n | n | n | 21µM | n | u
O=C(NCc1ccco1)c1cc(S(=O)(=O)N2CCOCC2)c(Cl)cc1Cl | n | n | n | 18µM | u | n
CCCCC1CCC(C(=O)Oc2ccc(OC)cc2)CC1 (stereo not given) | n | x | x | x | x | n
COc1cc(CNC2CCCC2)ccc1OCc1ccccc1 | n | x | x | x | x | u
O=C(NC(=S)Nc1ccc(S(=O)(=O)Nc2ncccn2)cc1)c1ccc(Br)cc1 | n | n | n | n | n | 20µM
CCc1cccc(OCC(=O)Nc2ccc(C)c(S(=O)(=O)N3CCCCCC3)c2)c1 | n | n | n | u | n | n
